High-throughput results from PubChem.
TLR9-MyD88 inh: inhibitors of TLR9-MyD88 association in cells, primary screen, cell-based, CHO, BLA complementation, fluorescence; CCF4 FRET ratio; inhibition, % at 4.98 µM; actives 0.21% (n = 340,000); Toll-like receptor 9 (Homo sapiens) + Myeloid differentiation primary response protein …;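 active = inhibition above the mean over all tested compounds plus 3 SD, cut at about 21% in these data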;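 also: 0% = DMSO only wells and 100% = clavulanate BLA inhibitor control wells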
NOD2-RIPK2 inh: NOD2-RIPK2 binding disruptors in cells, primary screen, fluorescence, CHO cells, BLA complementation; CCF4 ratio; AID 624267, 2012; inhibition, % at 4.98 µM; Receptor-interacting serine/threonine-protein kinase 2 (Homo sapiens), O43353; actives 0.38% (n = 360,000); in the data active = inhibition above about 21%;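 also: 0% = vehicle only and 100% = reference blocker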
ABHD5-PLIN5 inh: ABHD5-PLIN5 interaction inhibitors, primary screen, cell lysate, split luciferase complementation, luminescence; Split G. princeps luciferase complementation, 4 h; inhibition, % at 4 µM; actives 0.78% (n = 360,000);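 active = inhibition above the mean inhibition across every tested compound plus 3 SD, cut at about 22% in these data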;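 also: 0% = DMSO only wells and the 100% control is not disclosed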
Target sequence (Q00G26 whole entry, looked up): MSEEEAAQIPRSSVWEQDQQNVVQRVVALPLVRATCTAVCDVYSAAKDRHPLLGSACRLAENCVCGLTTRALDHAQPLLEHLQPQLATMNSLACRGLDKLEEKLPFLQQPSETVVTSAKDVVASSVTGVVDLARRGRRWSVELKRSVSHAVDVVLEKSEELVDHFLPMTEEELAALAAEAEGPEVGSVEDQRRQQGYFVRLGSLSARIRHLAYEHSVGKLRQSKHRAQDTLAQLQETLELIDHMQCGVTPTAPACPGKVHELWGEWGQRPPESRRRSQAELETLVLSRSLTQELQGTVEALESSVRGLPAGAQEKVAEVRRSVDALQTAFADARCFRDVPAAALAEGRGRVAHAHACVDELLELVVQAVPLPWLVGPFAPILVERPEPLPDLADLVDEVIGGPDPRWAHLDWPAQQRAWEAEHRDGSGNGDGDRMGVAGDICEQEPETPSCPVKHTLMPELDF
Target sequence (Q8WTS1 whole entry, looked up): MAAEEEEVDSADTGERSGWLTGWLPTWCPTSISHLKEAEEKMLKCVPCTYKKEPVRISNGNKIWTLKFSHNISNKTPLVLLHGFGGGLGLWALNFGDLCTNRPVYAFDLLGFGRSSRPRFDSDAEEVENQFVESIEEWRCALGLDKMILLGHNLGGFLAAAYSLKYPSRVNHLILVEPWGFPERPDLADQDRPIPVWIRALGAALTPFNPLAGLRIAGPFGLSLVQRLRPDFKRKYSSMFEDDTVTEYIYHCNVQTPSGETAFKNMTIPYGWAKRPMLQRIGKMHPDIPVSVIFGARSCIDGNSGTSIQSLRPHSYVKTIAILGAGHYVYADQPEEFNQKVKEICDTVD
HTR2A ag: mouse Htr2a agonists via beta-arrestin recruitment, primary screen, cell-based, luminescence | 5-hydroxytryptamine receptor 2A (Mus musculus), P35363 | CHO-K1 mHTR2A beta-arrestin complementation; percent of 30 µM serotonin response | activation, % at 7.6 µM | actives 0.66% (n = 360,000);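 active = activation above a run cutoff, the mean activation of all tested compounds plus 3 SD, cut at about 14% in these data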;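 also: 0% = plate median of compound wells and 100% = 30 µM serotonin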
CRFR2-BP antag: antagonists of CRF-BP/CRF-R2 complex, primary screen, cell-based, HEK293, calcium dye fluorescence, uHTS; CRF-induced calcium fluorescence; inhibition, % at 11.8 µM; actives 0.59% (n = 350,000);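 active = inhibition of the ligand-induced calcium signal above about 50% at the single tested concentration, limit read from the data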
TLR4-MyD88 BLA: inhibitors of TLR4-MyD88 association in cells, primary screen, cell-based, HeLa CL3-4, BLA complementation, FRET ratio; Toll-like receptor 4 (Homo sapiens) + Myeloid differentiation primary response protein …; HeLa CL3-4 TLR4/MyD88 BLA complementation; inhibition, % at 8.4 µM; actives 0.18% (n = 200,000); AID 861, 2007; in the data active = inhibition above about 25%;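 also: 0% = vehicle and 100% = reference inhibitor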
NOD2-RIPK2 conf: NOD2-RIPK2 binding disruptors, retest, confirmation, fluorescence, CHO cells, BLA complementation, triplicate; AID 624370, 2012; shares compounds with NOD2-RIPK2 inh; actives 70% (n = 1,200); inhibition, % at 4.98 µM; CCF4 FRET;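 active = mean inhibition across replicates above a set limit taken from the earlier primary screen, cut at about 21% in these data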;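 also: 0% = DMSO-only wells and the high end = clavulanate BLA-blocked wells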
NOD2 BLA counter: hits BLA reporter in NOD2-RIPK2 inhibitor counterscreen | shares compounds with NOD2-RIPK2 inh | CHO BLA reporter, CCF4 FRET ratio | inhibition, % at 4.98 µM | actives 57% (n = 1,200);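 active = mean inhibition above the low-control mean inhibition plus three low-control SD, cut at about 11% in these data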;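 also: 0% = DMSO only wells and 100% = clavulanate high control wells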
Starred values were filed as active, the others as inactive. This is a sample that favours compounds with a hit; in the whole collection about 2.4% have one here.

How did CCCc1cn(CC(C)n2c(=O)c3ccccc3n2Cc2cc(C(C)C)no2)nn1 (stereo not given) do in these assays?
NOD2-RIPK2 inh: -6; ABHD5-PLIN5 inh: -2; HTR2A ag: 2

How did CC1CCN(Cc2cc(=O)oc3cc(O)c(Cl)cc23)CC1 do in these assays?
TLR9-MyD88 inh: 7; NOD2-RIPK2 inh: 31*; ABHD5-PLIN5 inh: -7; HTR2A ag: 3; CRFR2-BP antag: 7; NOD2-RIPK2 conf: 32*; NOD2 BLA counter: 49*

What do the screens show for `NC(CCc1ccccc1)c1csc(Nc2nncc3ccccc23)n1` (stereo not given)?
NOD2-RIPK2 inh: 24*; ABHD5-PLIN5 inh: 0; HTR2A ag: 5; NOD2-RIPK2 conf: 8; NOD2 BLA counter: 8

Results for COCCN(CCOC)Cc1c(O)ccc2c1O/C(=C\c1ccco1)C2=O ?
TLR9-MyD88 inh: 12; NOD2-RIPK2 inh: 23*; ABHD5-PLIN5 inh: 16; HTR2A ag: 5; CRFR2-BP antag: -12; NOD2-RIPK2 conf: 43*; NOD2 BLA counter: 46*

How did CCOc1ccccc1N1CCN(Cc2ccco2)CC1 do in these assays?
TLR9-MyD88 inh: 0; NOD2-RIPK2 inh: -2; ABHD5-PLIN5 inh: 0; HTR2A ag: 1; CRFR2-BP antag: -4; TLR4-MyD88 BLA: -13

Results for O=C(Nc1ccc(F)c(Cl)c1)c1cc(C2CCCN(C(=O)CCc3ccccc3)C2)on1 (stereo not given) ?
NOD2-RIPK2 inh: 3; ABHD5-PLIN5 inh: 4; HTR2A ag: -5

Results for CC(C)(C)NC(=O)C(c1ccccc1F)n1c(=O)c(-c2cc3ccccc3[nH]2)nc2ccccc21 (stereo not given) ?
NOD2-RIPK2 inh: 50*; ABHD5-PLIN5 inh: -11; HTR2A ag: -8; NOD2-RIPK2 conf: 46*; NOD2 BLA counter: 68*

How did COc1ccc(-c2oc3c(c2C(=O)OCCO)C(OCCCO)CCC3)cc1 (stereo not given) do in these assays?
NOD2-RIPK2 inh: -2; ABHD5-PLIN5 inh: -6; HTR2A ag: 2

Results for O=C1C=C(c2c(O)ccc3ccccc23)c2ccccc2C1=O ?
TLR9-MyD88 inh: -5; NOD2-RIPK2 inh: 21*; ABHD5-PLIN5 inh: 91*; HTR2A ag: 15*; CRFR2-BP antag: -9; NOD2-RIPK2 conf: 15; NOD2 BLA counter: -11

How did CC(C)(C)NC(=O)C(c1ccnc2ccccc12)n1c(=O)c(-c2cc3ccccc3[nH]2)nc2ccccc21 (stereo not given) do in these assays?
NOD2-RIPK2 inh: 49*; ABHD5-PLIN5 inh: -7; HTR2A ag: 10; NOD2-RIPK2 conf: 46*; NOD2 BLA counter: 65*

Results for COCCn1c(=O)[nH]c2cc(C(=O)Nc3nnc(C)s3)ccc21 ?
TLR9-MyD88 inh: -8; NOD2-RIPK2 inh: 94*; ABHD5-PLIN5 inh: 3; HTR2A ag: -4; CRFR2-BP antag: 0; NOD2-RIPK2 conf: -1; NOD2 BLA counter: -18

Results for O=C(c1cccs1)N1CCN(Cc2ccncc2)CC1 ?
TLR9-MyD88 inh: 0; NOD2-RIPK2 inh: -10; ABHD5-PLIN5 inh: -2; HTR2A ag: 8; CRFR2-BP antag: 9; TLR4-MyD88 BLA: -10

Results for CCC(CC)COC(=O)C(C#N)c1nc2ccccc2nc1N1CCN(CC)CC1 (stereo not given) ?
TLR9-MyD88 inh: -7; NOD2-RIPK2 inh: 22*; ABHD5-PLIN5 inh: 8; HTR2A ag: -3; CRFR2-BP antag: -44; TLR4-MyD88 BLA: 3; NOD2-RIPK2 conf: 21*; NOD2 BLA counter: 15*

Results for Cc1nc2cc(Cl)ccc2n1CCO ?
TLR9-MyD88 inh: -12; NOD2-RIPK2 inh: 3; ABHD5-PLIN5 inh: -2; HTR2A ag: -1; CRFR2-BP antag: 3; TLR4-MyD88 BLA: -5

How did COC(=O)C1=CN(c2ccc3c(c2)OCO3)C(N)=C(C#N)C1c1cccc(F)c1 (stereo not given) do in these assays?
NOD2-RIPK2 inh: 0; ABHD5-PLIN5 inh: -8; HTR2A ag: -3

Results for O=C1C=CC(=NN=C(c2ccccc2)c2ccccc2)C=C1 ?
NOD2-RIPK2 inh: 2; ABHD5-PLIN5 inh: -9; HTR2A ag: -1

What do the screens show for `CCn1c(NCc2cc(Cl)ccc2O)nc2ccccc21`?
TLR9-MyD88 inh: -5; NOD2-RIPK2 inh: 46*; ABHD5-PLIN5 inh: -3; HTR2A ag: -7; CRFR2-BP antag: -7; NOD2-RIPK2 conf: -1; NOD2 BLA counter: -1

Results for CSc1ccccc1NC(=O)CCc1ccccc1 ?
TLR9-MyD88 inh: 0; NOD2-RIPK2 inh: -8; ABHD5-PLIN5 inh: 3; HTR2A ag: 1; CRFR2-BP antag: 30; TLR4-MyD88 BLA: -1

Results for CCCCn1c(=O)[nH]c2nc3cc(N)ccc3nc2c1=O ?
TLR9-MyD88 inh: 19; NOD2-RIPK2 inh: 26*; ABHD5-PLIN5 inh: -40; HTR2A ag: -2; CRFR2-BP antag: -298; TLR4-MyD88 BLA: 11; NOD2-RIPK2 conf: 31*; NOD2 BLA counter: 37*

What do the screens show for `CC(NC(=O)CN(c1cccc(C(F)(F)F)c1)S(=O)(=O)c1ccc(Cl)c([N+](=O)[O-])c1)c1ccccc1` (stereo not given)?
TLR9-MyD88 inh: 8; NOD2-RIPK2 inh: 39*; ABHD5-PLIN5 inh: 9; HTR2A ag: -2; CRFR2-BP antag: 8; TLR4-MyD88 BLA: -4; NOD2-RIPK2 conf: 35*; NOD2 BLA counter: -1

Results for COc1ccc(C(=O)NCCNc2nc3cc(C)cc(C)c3cc2C#N)c(OC)c1 ?
NOD2-RIPK2 inh: -11; ABHD5-PLIN5 inh: 1; HTR2A ag: -5

Results for O=C(CN1CCN(c2ncccn2)CC1)NCc1ccc2c(c1)OCO2 ?
TLR9-MyD88 inh: 3; NOD2-RIPK2 inh: -6; ABHD5-PLIN5 inh: -1; HTR2A ag: 10; CRFR2-BP antag: 3; TLR4-MyD88 BLA: -6

Results for CCOC(=O)C1(C)CCCCN1C(=O)c1ccoc1 (stereo not given) ?
NOD2-RIPK2 inh: 6; ABHD5-PLIN5 inh: 9; HTR2A ag: 2
